For test [1], the target named is Cytochrome P450 1A2 (Homo sapiens) (UniProt P05177). As to the kind of experiment: p450-cyp1a2 (AID 410; calls by dose curve; further: potency means the concentration at half of the fitted maximal effect;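 on activity change, negative = inhibition: -100% = full effect of reference inhibitor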). In a few lines: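 20nM CYP1A2, 100uM Luciferin-ME (=Km), 100mM KPO4; cpd 10 min RT; +NADPH regen, 60 min RT; stop/detect 20 min; luminescence. Normalized to furafylline 57 uM = full inhibition.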
Chain of Cytochrome P450 1A2 (Homo sapiens) (P05177 whole entry, looked up): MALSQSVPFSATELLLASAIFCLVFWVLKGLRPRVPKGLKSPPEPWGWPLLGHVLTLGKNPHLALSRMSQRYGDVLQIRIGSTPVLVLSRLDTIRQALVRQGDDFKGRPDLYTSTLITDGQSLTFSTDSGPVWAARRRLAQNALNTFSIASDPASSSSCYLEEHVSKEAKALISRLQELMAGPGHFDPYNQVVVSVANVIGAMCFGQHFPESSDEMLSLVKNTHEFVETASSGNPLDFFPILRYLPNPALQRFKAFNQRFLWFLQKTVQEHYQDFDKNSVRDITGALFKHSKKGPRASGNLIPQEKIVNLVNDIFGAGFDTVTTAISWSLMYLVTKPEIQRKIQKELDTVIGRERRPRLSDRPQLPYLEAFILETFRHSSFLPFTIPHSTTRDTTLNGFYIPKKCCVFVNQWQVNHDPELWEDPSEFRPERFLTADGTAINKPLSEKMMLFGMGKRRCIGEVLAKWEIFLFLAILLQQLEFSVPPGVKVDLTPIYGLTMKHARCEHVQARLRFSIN
Test [2] deals with Glucocorticoid receptor (Homo sapiens) (UniProt P04150). As to the kind of experiment: GR-GFP Redistribution (AID 450;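 active means compounds whose dose series gives a full or clear partial fitted curve of increased nuclear translocation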; further: potency means the concentration at half of the fitted maximal effect). Particulars: U2OS GR-GFP nuclear translocation, laser cytometry, 2 h.
Test [3] shares this target. As to the kind of experiment: GR-EFC Redistribution (AID 451; calls by dose curve; further: potency means the concentration at half of the fitted maximal effect). Particulars: CHO-K1 GR-EFC translocation, beta-gal luminescence, 2 h. In a few lines:
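Translocation of GR-ED fusion to nuclear EA restores b-gal, read by luminescence after 1 h room-temperature detection. Engineered CHO-K1 biosensor cells, 1,000/well, exposed 2 h at 37 C to titrations up to 46 uM final.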

In test [4] the target is Mitogen-activated protein kinase 10 (Mus musculus) (UniProt Q61831). Description: JNK3 AlphaScreen Assay (AID 530; active means well fitted curve in either direction with a large enough effect, not every such curve was filed as active;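 further: kinase came from lysate of stimulated human HepG2 cells; signal reports phosphorylation of biotinylated GST-cJun 1-79 at Ser73 with 10 µM ATP; on the % scale 0 is the no-effect control and ±100 the full control effect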). In outline: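 Kinase buffer: 20 mM Tris-HCl pH 7.6, 10 mM MgCl2, 1 mM DTT, 0.1 mM Na3VO4, 0.01% Tween-20; ATP 10 uM. Substrate biotin-GST-cJun(1-79), enzyme from activated HepG2 lysates. Detection by Ser73 phospho-antibody AlphaScreen.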
Test [5] deals with 3',5'-cyclic-AMP phosphodiesterase 4B (Homo sapiens) (UniProt Q07343). As to the kind of experiment: qHTS Assay for Inhibitors of PDE-IV (AID 607; active means well fitted activation curve with a large enough effect in the main read-out, with a control signal flat, not every such curve was filed as active; further: % of control where 0% means no effect). In a few lines:
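Live HEK293 cells with a modified cyclic nucleotide-gated (CNG) channel report intracellular cAMP via membrane-potential dye fluorescence (ex 535/em 590 nm). Endogenous PDE-IV was targeted. Compounds were tested at up to 22.9 uM final; RO 20-1724 100 uM served as control.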

For test [6], the target named is Ubiquitin carboxyl-terminal hydrolase 1 (Homo sapiens) (UniProt O94782). As to the kind of experiment: Inhibitors of USP1/UAF1: Pilot qHTS (AID 504865). Further: nearly all actives have a fitted effect of over 35% in size. Further: potency means the concentration at half of the fitted maximal effect.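 On activity change, negative = inhibition: rhodamine fluorescence freed from ubiquitin-rhodamine substrate followed over time; top concentration of the series differs between compounds; on the % scale 0 is the no-effect control and ±100 the full control effect.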 In a few lines: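 In 50mM HEPES pH 7.8 containing 0.5mM EDTA, 1mM TCEP, 0.1 mg/ml BSA and 0.01% Tween-20, 1nM USP1/UAF1 is exposed to compound for 15 min, then Ub-Rho (150nM final) is added and fluorescence is read over time.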
Chain of Ubiquitin carboxyl-terminal hydrolase 1 (Homo sapiens) (O94782 whole entry, looked up): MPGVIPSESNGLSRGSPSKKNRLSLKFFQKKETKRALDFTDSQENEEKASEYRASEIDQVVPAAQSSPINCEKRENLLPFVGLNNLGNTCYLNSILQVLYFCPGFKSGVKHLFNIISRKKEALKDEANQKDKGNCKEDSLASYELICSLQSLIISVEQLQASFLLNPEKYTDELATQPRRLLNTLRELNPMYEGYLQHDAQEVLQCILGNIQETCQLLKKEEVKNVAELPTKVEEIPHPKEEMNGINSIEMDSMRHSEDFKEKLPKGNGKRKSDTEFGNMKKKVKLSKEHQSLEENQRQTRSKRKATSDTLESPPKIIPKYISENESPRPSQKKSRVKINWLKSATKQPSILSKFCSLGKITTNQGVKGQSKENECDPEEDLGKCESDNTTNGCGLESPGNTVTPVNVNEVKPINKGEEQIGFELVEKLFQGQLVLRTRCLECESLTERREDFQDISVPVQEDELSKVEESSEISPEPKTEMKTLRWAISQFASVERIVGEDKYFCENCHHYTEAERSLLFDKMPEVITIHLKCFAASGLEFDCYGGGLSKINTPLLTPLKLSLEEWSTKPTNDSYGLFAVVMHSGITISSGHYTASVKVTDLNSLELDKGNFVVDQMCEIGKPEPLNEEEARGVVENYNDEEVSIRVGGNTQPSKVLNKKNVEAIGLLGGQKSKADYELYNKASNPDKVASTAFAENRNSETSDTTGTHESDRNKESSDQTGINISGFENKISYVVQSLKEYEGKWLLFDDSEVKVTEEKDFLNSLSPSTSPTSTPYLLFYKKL

The target of test [7] is DNA dC->dU-editing enzyme APOBEC-3G (Homo sapiens) (UniProt Q9HC16). As to the kind of experiment: qHTS for inhibitors of Vif-A3G interactions: Validation (AID 588379). Further: 0% is about no effect. In a few lines:
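Yellow fluorescence (Ex 488, Em 500-530) of Vif-coexpressing HeLa A3G-eYFP cells, scanned by Acumen cytometer, reports blocked A3G degradation. Cells plated at 700/well overnight at 37 deg C before compound addition, then a further overnight compound incubation at 37 deg C.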

In test [8] the test system is Zika virus NS2B-NS3 protease. Description: Primary screen GU AMC qHTS for Zika virus inhibitors (AID 1347154).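 Further: 0% = no-inhibitor control and -100% = no-enzyme control; nearly all actives have a fitted effect of over 70% in size.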 In outline: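 Fluorogenic AMC-substrate cleavage by noncovalent NS2B-NS3 protease complex (25 nM, pH 8.0 Tris buffer with Tween 20) followed for 15 minutes at room temperature (~20% conversion). Percent inhibition from ex340/em450 signal change, fitted by 4-parameter Hill equation.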

Test [9] addresses Rap guanine nucleotide exchange factor 3 (Homo sapiens) (UniProt O95398). As to the kind of experiment: Confirmatory qHTS for antagonist of cAMP-regulated guanine nucleotide exchange factor 3 (EPAC1) (AID 1645880).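 Further: plate controls were DMSO only for no effect and full effect of the ATA control for full effect; nearly all actives have a fitted effect of over 55% in size.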 In outline: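 Released BODIPY-GDP fluoresces less than Rap1-bound BODIPY-GDP; the signal is followed at 480/540 nm at 5-min intervals over 30 min, after 5 min at room temperature. Reactions contain 100 nM EPAC1, 250 nM RAP1B-BODIPY-GDP and 50 uM GDP; results are normalized to ATA and DMSO.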

Test [10] shares this target. Description: Confirmatory qHTS for agonist of cAMP-regulated guanine nucleotide exchange factor 3 (EPAC1) (AID 1645881).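 Further: EPAC1 catalysed release of BODIPY-GDP from Rap1B seen as fluorescence loss; 100% = effect of cAMP agonist control; nearly all actives have a fitted effect of over 75% in size.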
The target in test [11] is Rap guanine nucleotide exchange factor 4 (Homo sapiens) (UniProt Q8WZA2). Description: Confirmatory qHTS for agonist of cAMP-regulated guanine nucleotide exchange factor 4 (EPAC2) (AID 1645884).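 Further: nucleotide exchange releases bodipy-GDP from Rap1 and this lowers its fluorescence; on the % scale 0 is the no-effect control and ±100 the full control effect; nearly all actives have a fitted effect of over 65% in size.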
Chain of Rap guanine nucleotide exchange factor 4 (Homo sapiens) (Q8WZA2 whole entry, looked up): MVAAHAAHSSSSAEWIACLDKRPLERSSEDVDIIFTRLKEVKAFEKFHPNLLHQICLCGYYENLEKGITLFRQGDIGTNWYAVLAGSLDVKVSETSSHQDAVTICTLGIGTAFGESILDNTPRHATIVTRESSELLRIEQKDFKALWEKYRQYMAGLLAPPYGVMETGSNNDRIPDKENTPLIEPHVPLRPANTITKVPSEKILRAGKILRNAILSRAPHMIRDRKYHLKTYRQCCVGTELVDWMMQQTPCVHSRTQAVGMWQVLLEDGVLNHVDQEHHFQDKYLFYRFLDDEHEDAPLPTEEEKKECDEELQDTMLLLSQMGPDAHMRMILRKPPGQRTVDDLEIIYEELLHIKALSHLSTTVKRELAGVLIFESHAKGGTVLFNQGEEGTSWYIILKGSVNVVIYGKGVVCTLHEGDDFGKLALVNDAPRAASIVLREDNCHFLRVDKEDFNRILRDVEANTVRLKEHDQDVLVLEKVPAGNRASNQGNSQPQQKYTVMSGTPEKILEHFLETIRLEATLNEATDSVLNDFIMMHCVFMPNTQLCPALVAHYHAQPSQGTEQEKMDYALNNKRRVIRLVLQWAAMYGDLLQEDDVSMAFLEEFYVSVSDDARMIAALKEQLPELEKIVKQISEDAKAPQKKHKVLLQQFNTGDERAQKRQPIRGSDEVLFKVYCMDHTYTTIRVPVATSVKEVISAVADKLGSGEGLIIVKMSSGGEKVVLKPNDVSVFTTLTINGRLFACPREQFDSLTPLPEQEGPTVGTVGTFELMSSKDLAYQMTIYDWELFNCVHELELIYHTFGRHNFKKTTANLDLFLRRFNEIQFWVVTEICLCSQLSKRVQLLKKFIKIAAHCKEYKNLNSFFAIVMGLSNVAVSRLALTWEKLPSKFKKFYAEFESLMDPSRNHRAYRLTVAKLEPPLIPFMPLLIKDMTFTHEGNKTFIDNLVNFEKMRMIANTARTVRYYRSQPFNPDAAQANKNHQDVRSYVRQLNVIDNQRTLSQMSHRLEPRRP
For test [12] the target is unchanged. As to the kind of experiment: Confirmatory qHTS for antagonist of cAMP-regulated guanine nucleotide exchange factor 4 (EPAC2) (AID 1645885). Further: nearly all actives have a fitted effect of over 25% in size. Further: potency means the concentration at half of the fitted maximal effect. On activity change, negative = inhibition: on the % scale 0 is the no-effect control and ±100 the full control effect.
Test [13] is described as follows: qHTS Assay for Lipid Storage Modulators (AID 1519; calls by dose curve; on activity change, negative = inhibition: on the % scale 0 is the no-effect control and ±100 the full control effect). To be noted: Drosophila S3 cells, BODIPY lipid droplet/cell ratio, laser cytometry, cells loaded with oleic acid; for activity change, negative = inhibition: at 57.5 µM (top of the series). In outline:
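Cells seeded at 5,000 per well were treated with compounds over a concentration series and loaded with oleic acid (400 uM, as added). Lipid droplet fluorescence (488 nm excitation, 500-530 nm channel) was read by laser-scanning cytometry and normalized to 20 uM Triacsin C.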

[14] abbreviates: measured here: cell count channel max response.
Where [15] appears, read: measured here: lipid channel max response.

Results filed as inconclusive are left out. The source made the active and inactive calls. Unless noted, the call rests on the fitted dose curve; in most records, active means well fitted curve in the direction sought with a large enough effect; inconclusive means small, poorly fitted or top-dose-only effect, or another doubt; inactive means no such curve, though single readings can be large; an effect the other way counts as inactive or inconclusive. A value given as a limit tells only on which side of the number the result lay.

Chain of Rap guanine nucleotide exchange factor 3 (Homo sapiens) (O95398 whole entry, looked up): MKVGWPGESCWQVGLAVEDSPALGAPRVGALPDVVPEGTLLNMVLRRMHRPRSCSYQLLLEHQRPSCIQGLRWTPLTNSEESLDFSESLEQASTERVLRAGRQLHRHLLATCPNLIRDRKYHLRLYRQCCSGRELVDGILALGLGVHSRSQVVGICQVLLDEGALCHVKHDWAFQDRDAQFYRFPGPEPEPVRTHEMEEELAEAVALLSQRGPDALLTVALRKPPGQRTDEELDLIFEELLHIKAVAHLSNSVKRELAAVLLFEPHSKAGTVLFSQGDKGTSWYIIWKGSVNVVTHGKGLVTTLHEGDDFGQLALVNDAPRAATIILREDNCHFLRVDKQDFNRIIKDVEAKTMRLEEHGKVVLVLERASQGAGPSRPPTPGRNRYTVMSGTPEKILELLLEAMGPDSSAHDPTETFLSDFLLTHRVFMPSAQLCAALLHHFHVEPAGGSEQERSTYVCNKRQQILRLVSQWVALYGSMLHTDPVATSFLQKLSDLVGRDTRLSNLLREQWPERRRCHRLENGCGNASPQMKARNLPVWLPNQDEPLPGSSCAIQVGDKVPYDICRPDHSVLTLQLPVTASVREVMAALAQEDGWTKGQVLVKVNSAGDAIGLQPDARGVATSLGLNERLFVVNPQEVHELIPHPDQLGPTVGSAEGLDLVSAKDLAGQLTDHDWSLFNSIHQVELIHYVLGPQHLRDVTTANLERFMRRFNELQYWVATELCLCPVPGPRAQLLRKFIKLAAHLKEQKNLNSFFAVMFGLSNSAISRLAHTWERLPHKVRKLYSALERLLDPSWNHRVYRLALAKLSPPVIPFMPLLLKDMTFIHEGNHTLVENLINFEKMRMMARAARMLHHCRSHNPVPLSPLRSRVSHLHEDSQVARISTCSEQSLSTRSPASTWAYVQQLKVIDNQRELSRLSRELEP
Chain of 3',5'-cyclic-AMP phosphodiesterase 4B (Homo sapiens) (Q07343 whole entry, looked up): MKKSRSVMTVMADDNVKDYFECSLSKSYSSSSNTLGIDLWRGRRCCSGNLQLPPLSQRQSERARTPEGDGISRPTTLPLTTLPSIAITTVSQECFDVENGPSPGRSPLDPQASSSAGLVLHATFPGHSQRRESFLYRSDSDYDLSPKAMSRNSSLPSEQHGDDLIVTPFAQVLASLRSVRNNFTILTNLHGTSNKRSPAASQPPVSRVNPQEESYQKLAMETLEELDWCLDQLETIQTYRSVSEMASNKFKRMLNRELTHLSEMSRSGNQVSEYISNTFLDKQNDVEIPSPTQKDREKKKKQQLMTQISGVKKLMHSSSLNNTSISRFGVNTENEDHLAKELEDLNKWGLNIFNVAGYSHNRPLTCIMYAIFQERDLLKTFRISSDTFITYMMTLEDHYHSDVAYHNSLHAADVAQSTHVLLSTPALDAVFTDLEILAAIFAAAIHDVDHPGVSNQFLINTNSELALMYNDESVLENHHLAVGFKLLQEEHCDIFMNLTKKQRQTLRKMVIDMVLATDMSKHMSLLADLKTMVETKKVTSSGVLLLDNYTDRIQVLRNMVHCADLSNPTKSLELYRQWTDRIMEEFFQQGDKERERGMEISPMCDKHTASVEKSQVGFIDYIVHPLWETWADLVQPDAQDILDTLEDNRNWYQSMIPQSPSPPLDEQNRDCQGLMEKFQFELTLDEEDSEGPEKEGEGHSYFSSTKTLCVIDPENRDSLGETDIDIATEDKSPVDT
Chain of DNA dC->dU-editing enzyme APOBEC-3G (Homo sapiens) (Q9HC16 whole entry, looked up): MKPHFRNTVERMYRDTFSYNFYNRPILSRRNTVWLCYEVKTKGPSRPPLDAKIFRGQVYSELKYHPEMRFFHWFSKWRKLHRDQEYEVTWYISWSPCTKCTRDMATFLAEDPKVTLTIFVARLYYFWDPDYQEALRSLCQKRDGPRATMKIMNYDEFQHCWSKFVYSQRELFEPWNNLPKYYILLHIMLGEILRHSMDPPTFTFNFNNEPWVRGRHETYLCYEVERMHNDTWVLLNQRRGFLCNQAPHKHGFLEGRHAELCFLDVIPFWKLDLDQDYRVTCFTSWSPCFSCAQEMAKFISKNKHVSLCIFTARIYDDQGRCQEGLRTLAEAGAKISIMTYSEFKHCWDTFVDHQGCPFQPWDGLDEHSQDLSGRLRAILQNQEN

With `CC[C@]1(c2ncc[nH]2)Cc2ccccc2O1`, the Potency entry in test [1], in [4], in test [5], in test [6], in test [7] and in test [8] was “inactive” throughout. Further, in test [9], the Potency result is “inactive”. Besides, the Potency in [2] was > 46 µM (inactive); in test [3], > 46 µM (inactive); in test [12], 44.1 µM (active). The outcome in [10] and in [11] was inactive.

In the case of `CN1[C@@H]2CC(OC(=O)[C@H](CO)c3ccccc3)C[C@@H]1[C@H]1O[C@H]12` (stereo partly drawn), the Potency entry in test [7], in [8], in [9] and in [12] was “inactive” throughout. In addition, the outcome in [10] and in test [11] was inactive.

Turning to `N[C@H]1CCN(O)C1=O`, the Potency in test [2] and in [3] was > 46 µM (inactive) throughout. In addition, the Potency entry in test [4], in [6], in test [7] and in test [8] was “inactive” each time. Besides, the activity change, negative = inhibition in test [13] was -6.49% (inactive). Moreover, the max response was -8.46% in [13] (setting [14]) and -12.7% in [13] (setting [15]).

Consider `N#Cc1ccccc1OC[C@H](O)CNCCNC(=O)Nc1ccccc1`, for which the Potency in test [2] and in test [3] was > 46 µM (inactive) throughout. The Potency entry in [4], in test [5], in test [6], in test [7] and in [8] was “inactive” each time. Also, the activity change, negative = inhibition in [13] was 0.479% (inactive). In addition, the max response in test [13] (setting [14]) stood at 6.59%; in test [13] (setting [15]), 10.2%.

In the case of `CCCCCCCCCCCCCCCC(=O)C(F)(F)F`, the Potency in [1] is 31.6 µM (active); in test [3], > 46 µM (inactive). In addition, the Potency entry in test [4], in test [5] and in [8] was “inactive” in each case. Moreover, the activity change, negative = inhibition in [13] was 2.39% (inactive). In addition, the max response in test [13] (setting [14]) is -9.26%; in test [13] (setting [15]) it was -5.47%.

For `N[C@@H](C(=O)O)c1ccc(C(=O)O)cc1`, the Potency entry in test [1], in test [4], in [5], in test [6], in test [7] and in test [8] was “inactive” each time. Moreover, the Potency in test [2] and in test [3] was > 46 µM (inactive) each time. In test [13], the activity change, negative = inhibition is 5.37% (inactive). Besides, the max response is 10.8% in [13] (setting [14]) and 17.4% in [13] (setting [15]).

In the case of `O=C(O)COc1cccc(-c2ocnc2-c2nc(-c3ccccc3)c(-c3ccccc3)o2)c1`, the Potency in test [2] was > 46 µM (inactive); in test [3] it was > 46 µM (inactive); in test [6], 39.8 µM (active). Besides, the Potency result in [4], in test [5], in test [7] and in test [8] was “inactive” each time.

(Values after PubChem BioAssay (NCATS).)
